# A selection follows.
# aSyn 5UTR act – Activators via SNCA 5'UTR binding, MLPCN; activity score, % (tested at 7.5 µM), hits read low; 300,000 compounds, 7.1% hits; AID 1814; alpha-synuclein 5'UTR reporter, activators screen; in the data active means activity score below about -60%
# * = called active by the depositor.
SMILES,aSyn 5UTR act
COc1ccc(-c2nnc(NC(=O)c3ccc(S(=O)(=O)N4COCC4(C)C)cc3)o2)cc1,76
CC1Cc2cc(/C(O)=C3/C(=O)C(=O)N(Cc4ccco4)C3c3cccs3)ccc2O1 (configuration not stated),-82*
Cc1[nH]n(-c2ccccc2)c(=O)c1N=Nc1ccccc1,-182*
O=C(Nc1ccc2ccccc2c1)c1ccc(NS(=O)(=O)c2ccc(Br)s2)cc1,-102*
O=C(c1ccc(Br)s1)N1CCc2ccccc2C1,-65*
COc1ccccc1C(=O)Nc1nnc(C)s1,-211*
O=C(Nc1ccccn1)c1ccc(Cl)s1,-129*
CCC(Oc1ccccc1)C(=O)N1CCC(C(N)=O)CC1 (configuration not stated),-71*
CC(C)(C)NC(=O)C(=O)N/N=C/c1cccs1,-120*
CCOC(=O)c1sc(NC(=O)c2cc3ccccc3o2)nc1C,-113*
O=C(/C=C/c1ccccc1)c1ccc2c(c1)OCO2,-206*
O=C(N/N=C\c1c(O)ccc2ccccc12)c1cncc(Br)c1,62
Cc1ccccc1N=C1Nc2ccccc2CS1,-134*
O=C(COc1ccccc1Cl)N1CCc2ccccc21,-135*
Cc1ccc(NC(=S)NNC(=O)c2nn(C)cc2Cl)cc1,-90*
CCc1ccc(N2NC(=O)/C(=C/C=C/c3ccco3)C2=O)cc1,-78*
Cc1ccc(/C=C/c2nnc(-c3ccc(C)cc3)o2)cc1,-69*
CCOc1ccc(N=C2NC(=O)S/C2=C\c2ccc(N(C)C)cc2)cc1,-129*
Cc1cc(C)n(CCN(C)C(=O)CCc2nnc(CCC3CCCCC3)o2)n1,-145*
CC1CCCCN1C(=O)c1cc(-c2ccc3c(c2)OCO3)on1 (configuration not stated),-87*
COc1ccccc1N=c1oc2cc(O)ccc2cc1C(N)=O,-74*
CC(/C=N/NC(=O)Cc1cccn1C)=C\c1ccccc1,-118*
COc1ccc(C(=O)Nc2cccc([N+](=O)[O-])c2)cc1Br,-85*
Nc1cc(N)nc(SCc2ccccc2)n1,-110*
COc1cc(CNCc2ccccn2)ccc1OCc1ccc(Cl)c(Cl)c1,-114*
SMILES,aSyn 5UTR act
C/C(=C\C(=O)c1ccccc1)NCc1ccc(F)cc1,-64*
C(=N\Nc1cc(N2CCCCC2)ncn1)/c1ccco1,-129*
NC(=O)c1sc2nc3c(c(-c4ccc(Cl)cc4)c2c1N)CCCC3,66
O=C(N/N=C\c1ccco1)Nc1cccc(Cl)c1,-131*
COc1cc(OC)nc(NC(=S)NC(=O)c2ccccc2)n1,-69*
COc1cccc(NC(=O)c2cccc(OC)c2OC)c1,-168*
S=C(Nc1ccc2c(c1)OCO2)Nc1ccc2c(c1)OCO2,-107*
CCN(CC)C(=O)C(=O)Nc1ccc(F)c(Cl)c1,-131*
CCCn1nnc(NC(=O)c2sc3ccccc3c2Cl)n1,-104*
Fc1ccccc1-c1ccc(/C=N/Nc2nc3ccccc3[nH]2)o1,-217*
Cc1csc(N/N=C/c2ccc([N+](=O)[O-])cc2)n1,-148*
O=C(NC1=NCCS1)c1sc2ccccc2c1Cl,-166*
N/C(=N\OC(=O)c1cccs1)c1cccnc1,-92*
CNc1oc(-c2cccc3ccccc23)nc1C#N,-105*
CCN(CC)S(=O)(=O)c1ccc(N=Nc2cc(C)cc(Br)c2O)cc1,-76*
CCCN1C=CC(=C/C=C(\C#N)C(=O)OCC)C=C1,-157*
O=C(C[n+]1cc(-c2ccccc2)n2c1CCC2)Nc1nc(-c2ccccc2)cs1,-73*
CC(C)c1ccc(/C=C/C(=O)NC(=S)Nc2ccc(CN3CCOCC3)cc2)cc1,-130*
Cc1ccc2c(c1)Cc1nc3ccccc3nc1-2,71
Cn1c(C(=O)N2COCC2(C)C)cc2c(=O)n3ccccc3nc21,-81*
Cc1cc2c(C)cc(=O)[nH]c2cc1NC(=O)CCl,-70*
O=S(=O)(c1ccccc1)N1CCN(c2nc3ccccc3s2)CC1,-83*
O=C(Nc1ccccc1)c1cc2ccc3ccccc3c2s1,-90*
CCc1ccc2oc(-c3cc(N)ccc3Cl)nc2c1,-63*
COc1ccc(NC(=O)c2ccc(Oc3ncccn3)cc2)cc1,-84*
Cc1ccc(C(=O)Nc2sc(C)c(-c3ccccc3)c2C(N)=O)cc1[N+](=O)[O-],-81*
CCCCN1CCc2c1nc1ccc(Br)cc1c2N,-65*
CCOc1ccc(NC(=S)NC(=O)/C=C/c2ccco2)cc1,-91*
COc1ccc(-c2nc(-c3ccncc3)no2)cc1OC,-121*
CCOC(=O)Cc1csc(NC(=O)c2ccc(Cl)s2)n1,-119*
